# Assay results reported in US5652105, “Substrate for detection of mammalian 5-C-DNA methyltransferase” (Health Research, Inc.).
# Biological target: DNA 5-C-methyltransferase (murine, Friend erythroleukemia cells) (Mus musculus, UniProt P13864 P13864:1-1620)
# Assay: same rate as unmethylated A
# Settings: protein: extract; tags: 0.3 M NaCl nuclear extract, 100,000 x g supernatant; single approx. 190 kDa species forming covalent complexes; homodimer, no analogous stem-loop; ssDNA; 5mC at 7
# Sequence of DNA 5-C-methyltransferase (murine, Friend erythroleukemia cells) (P13864 whole entry, one chain of several): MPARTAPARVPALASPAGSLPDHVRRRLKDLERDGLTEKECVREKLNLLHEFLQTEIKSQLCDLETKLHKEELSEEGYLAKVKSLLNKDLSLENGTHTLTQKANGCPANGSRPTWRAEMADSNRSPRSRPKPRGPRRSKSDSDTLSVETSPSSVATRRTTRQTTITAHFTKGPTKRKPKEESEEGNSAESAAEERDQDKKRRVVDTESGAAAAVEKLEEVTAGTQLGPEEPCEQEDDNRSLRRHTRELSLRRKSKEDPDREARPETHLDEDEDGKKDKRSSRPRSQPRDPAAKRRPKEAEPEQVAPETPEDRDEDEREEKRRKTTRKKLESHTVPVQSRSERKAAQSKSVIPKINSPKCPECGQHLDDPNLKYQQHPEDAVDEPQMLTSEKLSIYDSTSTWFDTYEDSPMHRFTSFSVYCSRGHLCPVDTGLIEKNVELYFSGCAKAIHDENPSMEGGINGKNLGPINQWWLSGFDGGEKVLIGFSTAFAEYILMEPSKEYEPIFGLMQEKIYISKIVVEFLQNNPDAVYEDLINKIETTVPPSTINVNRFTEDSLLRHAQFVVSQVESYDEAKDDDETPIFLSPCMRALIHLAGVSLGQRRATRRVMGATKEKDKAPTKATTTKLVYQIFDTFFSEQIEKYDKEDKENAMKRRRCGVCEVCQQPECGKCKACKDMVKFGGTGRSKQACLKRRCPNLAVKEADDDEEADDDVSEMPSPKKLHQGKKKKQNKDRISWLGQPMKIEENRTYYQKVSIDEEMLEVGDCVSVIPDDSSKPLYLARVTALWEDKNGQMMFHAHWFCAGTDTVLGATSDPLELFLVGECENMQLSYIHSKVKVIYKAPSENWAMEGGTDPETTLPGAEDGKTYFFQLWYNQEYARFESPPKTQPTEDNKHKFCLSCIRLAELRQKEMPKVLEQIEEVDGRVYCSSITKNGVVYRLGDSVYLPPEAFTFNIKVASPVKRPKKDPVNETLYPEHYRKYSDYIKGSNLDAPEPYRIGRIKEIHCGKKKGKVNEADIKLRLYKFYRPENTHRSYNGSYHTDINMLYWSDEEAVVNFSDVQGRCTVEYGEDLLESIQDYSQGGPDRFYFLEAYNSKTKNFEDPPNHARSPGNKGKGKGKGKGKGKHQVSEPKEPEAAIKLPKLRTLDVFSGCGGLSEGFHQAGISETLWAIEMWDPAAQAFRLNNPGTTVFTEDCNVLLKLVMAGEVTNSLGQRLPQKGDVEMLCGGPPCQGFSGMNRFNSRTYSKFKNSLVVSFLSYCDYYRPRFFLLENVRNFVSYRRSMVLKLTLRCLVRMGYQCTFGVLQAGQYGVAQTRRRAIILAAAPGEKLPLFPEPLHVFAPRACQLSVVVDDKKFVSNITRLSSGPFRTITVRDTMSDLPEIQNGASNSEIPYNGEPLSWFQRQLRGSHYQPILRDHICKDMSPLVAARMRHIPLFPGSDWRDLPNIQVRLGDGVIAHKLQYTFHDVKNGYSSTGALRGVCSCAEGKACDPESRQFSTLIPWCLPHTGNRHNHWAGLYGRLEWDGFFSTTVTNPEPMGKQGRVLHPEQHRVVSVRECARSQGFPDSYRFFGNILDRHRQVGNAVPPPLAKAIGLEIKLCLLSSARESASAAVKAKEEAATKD
sequence,measurement,value
ATTGCGCTACTCGGATCCGGCCAT,binding signal,1 relative to A
